Measured values: PubChem BioAssay (NCI)
“And” between values parts separate entries of the source, which are not always exact repeats. Identical values can stand only once. About 83,000 compounds went through this panel and 20% of them were active in at least one assay; those are over-represented in the sample as a whole.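 The test compound was applied at a single concentration to cells in 96-well plates for 48 hours, and percent growth was recorded.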 The source made the active and inactive calls. Rule for the calls: active = growth percent below 10; inactive = the rest. Where a SMILES comes first, the peptide text is derived from it. The star is where a group is joined. Trt = c1ccc(C(c2ccccc2)(c2ccccc2)*)cc1; Cbz = O=C(OCc1ccccc1)*

Columns and labels:
Assay in all cases: NCI-60 one-dose screen, 48 h (100 = growth as untreated, 0 = no growth, -100 = all killed)
[1] = test system: OVCAR-8 ovarian
[2] = test system: SK-OV-3 ovarian
[3] = test system: IGROV1 ovarian
[4] = test system: SR leukemia; conditions: 10 µM unless noted
[5] = test system: RPMI-8226 leukemia; conditions: 10 µM unless noted
[6] = test system: OVCAR-5 ovarian; conditions: 10 µM unless noted
[7] = test system: OVCAR-4 ovarian; conditions: 10 µM unless noted
[8] = test system: OVCAR-3 ovarian; conditions: 10 µM unless noted
[9] = test system: HS 578T breast; conditions: 10 µM unless noted
[10] = test system: NCI/ADR-RES ovarian; conditions: 10 µM unless noted

Measured: growth

O=C(Nc1cccc(Br)c1)Oc1cccc2cccnc12
inactive: [1]; 10 µM 102% | [1]; 100 µM 11% | [2]; 10 µM 110% | [2]; 100 µM 102%

O=C(O)c1c(Cl)c(Cl)c(Cl)c(Cl)c1-c1c2cc(I)c(=O)c(I)c-2oc2c(I)c(O)c(I)cc12
active: [2]; 100 µM -73.9%
inactive: [2]; 10 µM 101% and 92.4% and 93.1%

COc1ccc(-c2cscc2N)cc1
inactive: [3]; 10 µM 91.1% | [3]; 100 µM 58%

Cn1c2ccccc2c2nnc(N/N=C/c3ccccn3)nc21
inactive: [1]; 10 µM unless noted 23.9% | [6] 40.6% | [7] 24.4% | [8] 23.5% | [9] 53.7%
active: [4] 8.61% | [5] -14.2% | [3]; 10 µM unless noted 4.97% | [10] 6.51%

CCCCCCCCCCCCCCCCOP(=O)([O-])OCC[N+](C)(C)C
inactive: [4] 15% | [1]; 10 µM unless noted 59.6% | [6] 53.2% | [7] 78.3% | [2]; 10 µM unless noted 37.9% | [8] 33.4% | [9] 33.7% | [10] 90%
active: [5] 7.31%

CCC(c1cccc(O)c1)C(CC)c1cccc(O)c1 (centres undefined)
inactive: [4] 16.5% | [5] 31.6% | [1]; 10 µM unless noted 85.6% | [6] 96.3% | [7] 67.6% | [2]; 10 µM unless noted 76.5% | [8] 77.3% | [9] 54.2% | [10] 72.1%

Cc1ccc2nc(-[n+]3cc4ccccc4cc3C)ccc2c1
inactive: [4] 33.2% | [5] 15.1% | [1]; 10 µM unless noted 33.6% | [6] 61.4% | [7] 28.6% | [3]; 10 µM unless noted 46.4% | [8] 44.6% | [9] 67.3% | [10] 109%

O=C(Nc1ccc(F)cc1)ON=C1CCCCC1
inactive: [4] 84.9% [100 µM] | [5] 93.9% [100 µM] | [1]; 10 µM unless noted 106% [100 µM] | [6] 97.9% [100 µM] | [7] 99.1% [100 µM] | [2]; 10 µM unless noted 129% [100 µM] | [8] 108% [100 µM] | [9] 99% [100 µM] | [10] 105% [100 µM]

Cc1ccc2nc(C[n+]3ccc4ccccc4c3)ccc2c1
inactive: [4] 62.8% | [5] 30.5% | [1]; 10 µM unless noted 57.8% | [6] 79.7% | [7] 43.8% | [3]; 10 µM unless noted 59.7% | [8] 52.8% | [9] 90.8% | [10] 104%

CCN1/C(=C\c2cc[n+](CC)c3ccccc23)C=Cc2ccccc21
active: [1]; 10 µM unless noted 9.96%
inactive: [4] 15.7% | [5] 12.6% | [6] 11.7% | [7] 12.9% | [3]; 10 µM unless noted 29.8% | [8] 11.8% | [9] 37.4% | [10] 86.9%

C=C(Cl)C(=NC(C)(C)C)Nc1ccccc1C
active: [4] 1.56%
inactive: [5] 75.1% | [1]; 10 µM unless noted 89.2% | [7] 91.7% | [2]; 10 µM unless noted 105% | [3]; 10 µM unless noted 119% | [8] 65.9% | [9] 96.5% | [10] 107%

CC1=CC(O)C2CC1C2(C)C (centres undefined)
inactive: [4] 101% and 97.3% | [5] 111% and 107% | [1]; 10 µM unless noted 105% and 104% | [6] 104% and 110% | [7] 99.7% and 108% | [2]; 10 µM unless noted 94.3% and 104% | [8] 110% and 113% | [9] 97.5% and 106% | [10] 108% and 109%

CCOC(=O)/C(=C\c1ccc(-c2ccccc2)cc1)C(C)=O
inactive: [4] 95.9% | [5] 105% | [1]; 10 µM unless noted 113% | [6] 96.7% | [7] 105% | [2]; 10 µM unless noted 116% | [8] 98.2% | [9] 103% | [10] 103%

O=[N+]([O-])c1ccc2c(N=Nc3ccc4ccccc4c3O)c(O)cc(S(=O)(=O)O)c2c1
inactive: [4] 90.3% | [5] 96.8% | [1]; 10 µM unless noted 70.5% | [6] 106% | [7] 63% | [3]; 10 µM unless noted 61.7% | [8] 41.4% | [9] 105% | [10] 86.1%

Nc1ncnc2c1ncn2C1OC(CO)C(O)C1O (centres undefined)
inactive: [4] 98.7% and 21% and 87.3% | [5] 101% and 77.5% and 112% | [1]; 10 µM unless noted 93.5% and 56% and 105% | [6] 122% and 127% | [7] 123% and 83.8% and 91.7% | [3]; 10 µM unless noted 109% and 104% | [8] 116% and 89.8% and 108% | [9] 125% and 77.9% | [10] 110% and 72%

COC(=O)C(CSC(c1ccccc1)(c1ccccc1)c1ccccc1)NC(=O)C(CC(N)=O)NC(=O)OCc1ccccc1 (stereo not drawn) (Cbz-Asn-Cys(Trt)-OMe; configuration not given here)
active: [4] -43.7% | [5] 2.8% | [8] -5.78% | [9] -20.4%
inactive: [1]; 10 µM unless noted 13.1% | [6] 67% | [7] 39.5% | [2]; 10 µM unless noted 14.2% | [10] 63.2%

O=C(Nc1ccccc1)c1cc(Cl)ccc1O
inactive: [4] 48.7% | [5] 19.9% | [1]; 10 µM unless noted 44.9% | [6] 94.1% | [7] 41.3% | [2]; 10 µM unless noted 73.6% | [8] 37.4% | [9] 29% | [10] 74.6%

CCN(CC)CC(C)(C)C(=O)/C=C/c1ccc(Cl)c(Cl)c1
inactive: [4] 10.3% | [7] 30.3% | [2]; 10 µM unless noted 42.7% | [9] 10.2%
active: [5] 2.2% | [1]; 10 µM unless noted -21.6% | [6] -43.1% | [8] -66.3% | [10] -12.6%

CCC(CC)COC(=O)c1ccc(O)c(O)c1
inactive: [4] 18.6% | [5] 35.1% | [1]; 10 µM unless noted 59.9% | [6] 91.3% | [7] 77.2% | [3]; 10 µM unless noted 37.5% | [8] 78.1% | [9] 86.8% | [10] 57.8%

COc1ccc2nc3cc(Cl)ccc3c(NCCNc3c4ccc(Cl)cc4nc4ccc(OC)cc34)c2c1
active: [4] -29.8% | [5] -34.5% | [1]; 10 µM unless noted -65.4% | [6] -90.1% | [7] -43.6% | [3]; 10 µM unless noted -78.9% | [8] -92.5% | [9] -34.9% | [10] -53.5%

C=CCOc1ccc(N=NC(C#N)C#N)cc1
active: [4] 8.51% | [5] 2.95%
inactive: [1]; 10 µM unless noted 86.9% | [6] 93.8% | [7] 31.6% | [2]; 10 µM unless noted 52.7% | [8] 39.7% | [9] 88.6% | [10] 103%

C1=C(c2ccccc2)C(c2ccc(OCCN3CCCCC3)cc2)Oc2ccccc21 (centres undefined)
inactive: [5] 15.5% | [1]; 10 µM unless noted 77% | [6] 72.4% | [7] 64% | [3]; 10 µM unless noted 44.2% | [8] 65.6% | [9] 75.6% | [10] 68.4%
active: [4] -0.379%

Cc1ccnc2c1ccc1c(C)ccnc12
active: [4] 4.34% | [2]; 10 µM unless noted 3.59% | [10] 1.41%
inactive: [5] 17.4% | [1]; 10 µM unless noted 12.1% | [6] 48.8% | [7] 24.1% | [8] 24.9% | [9] 52.6%

Oc1ccc(/C=N/NC(=S)Nc2ccccc2)nc1
inactive: [1]; 10 µM unless noted 15.2% | [6] 34.1% | [8] 20% | [9] 88.5%
active: [4] -22.7% | [5] 6.99% | [10] 3.65%

COc1cc(/C=C/C(C)=O)ccc1O
inactive: [4] 93.2% and 89.3% | [5] 116% | [1]; 10 µM unless noted 104% and 105% | [6] 92.3% and 102% | [7] 108% and 103% | [3]; 10 µM unless noted 101% and 119% | [8] 100% and 106% | [9] 113% | [10] 107% and 100%

CCOC(=O)c1c(C)[nH]c(CO)c1C
inactive: [4] 101% | [5] 97.8% | [1]; 10 µM unless noted 101% | [7] 105% | [2]; 10 µM unless noted 102% | [3]; 10 µM unless noted 98% | [8] 103% | [9] 109% | [10] 105%

Cc1c2ccccc2c(C)c2c1ccc1ccccc12
inactive: [4] 63.8% | [5] 84.3% | [1]; 10 µM unless noted 98.8% | [6] 95.6% | [7] 89.9% | [3]; 10 µM unless noted 81% | [8] 105% | [9] 98% | [10] 106%

COc1ccccc1/C=C\C(=O)c1ccccc1
active: [5] -13.3%
inactive: [4] 15.3% | [1]; 10 µM unless noted 75.8% | [6] 84% | [7] 81.2% | [8] 110% | [9] 86% | [10] 14.2%

N#CSCc1c(Cl)cccc1Cl
active: [8] 4.78%
inactive: [4] 59.5% | [5] 47.7% | [1]; 10 µM unless noted 100% | [6] 106% | [7] 35.2% | [3]; 10 µM unless noted 11.5% | [9] 80.6% | [10] 95.4%
